Twelve molecules from publication PMC5540273 (PLoS ONE, 2017) can be followed below.
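Note: KINOMEscan kinase panel screen.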

This test deals with T1, YANK1.
T1 construct: gene STK32A
Particulars: concentration: 1 μM,replicates: in singlicate; n = 1.
In the case of `CC(C)N1C(=O)Cc2cc(Nc3ncc(C(F)(F)F)c(NCc4cccc(S(C)(=O)=O)c4)n3)ccc21`, the “%Inh” value is reported as 6%. The same measure for `CN(C)CC(O)COc1ccc(Nc2nccc(-c3cnn4nc(N5CCOCC5)ccc34)n2)cc1` (stereo not drawn) [GW767488]: 29%; for `Cl.Cl.Nc1nc(-c2ccc3c(N)n[nH]c3c2)cc(N2CCCC(NC(=O)c3ccccc3)C2)n1` (stereo not drawn) [GSK2286775]: 0%. Under `Cc1cc2cn[nH]c2cc1-c1cccc2c(N)c(C(N)=O)nnc12` stands 26%; under `CN(C)CCOc1ccc(-c2cc(-c3c[nH]nc3-c3ccccn3)ccn2)cc1` [GW835314], 89%. Under `COc1ccc(C[C@@H](CN)NC(=O)c2cc(Br)c(-c3ccnc4[nH]ccc34)s2)cc1.Cl.Cl` [GSK1389063] stands 71%; under `CNC(=O)c1ccccc1Sc1ccc2c(/C=C/c3ccccn3)n[nH]c2c1`, 19%. For `CCn1c(-c2nonc2N)nc2c(C#CC(C)(C)O)nc(OCCN)cc21.Cl.Cl` [GSK902056], the “%Inh” value is recorded as 12%.

Take `Cc1ccc(-n2nc(C(C)(C)C)cc2NC(=O)Nc2ccc(OCCN3CCOCC3)c3ccccc23)cc1` [GW839464]: the “%Inh” value came out at 0%. Under `Nc1nc(Nc2ccccc2)cc(-c2ccc3c(N)n[nH]c3c2)n1` [GSK2225749] stands 15%; under `CCN(CC)CCCCNc1ncc2cc(-c3c(Cl)cccc3Cl)c(NC(=O)NC(C)(C)C)nc2n1`, 53%; under `O=C(NCCNc1ccnc(NCc2ccc(F)cc2)n1)c1cc2ccccc2s1` [GSK1379944], 19%.
